Data taken from PubChem BioAssay (NCATS).
Inconclusive results are not listed. Activity calls are given as the source filed them. Unless noted, calls come from the whole dose curve; as a rule, active = well fitted curve in the direction sought with a large enough effect; inconclusive = small, poorly fitted or top-dose-only effect, or another doubt; inactive = no such curve, though single readings can be large; an effect the other way counts as inactive or inconclusive.

Assays:
[1] = qHTS for Inhibitors of Plasmodium falciparum (DD2) proliferation (AID 504314);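 note: parasite DNA measured by SYBR Green fluorescence after red cell lysis; plate controls were DMSO vehicle for no effect and artemisinin wells for full effect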
Procedure, shortened: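 Quantitative HTS growth inhibition: SYBR Green I binding to parasite DNA after 72 h drug exposure of infected erythrocytes (0.3% parasitemia, 2.5% hematocrit). Signals normalized per plate to inhibitor and vehicle wells.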

[2] = qHTS for Inhibitors of Plasmodium falciparum (GB4) proliferation (AID 504315);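 note: 0% = DMSO vehicle and -100% = 0.29 µM artemisinin control; nearly all actives have a fitted effect of over 50% in size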
Procedure, shortened: (§1)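 Erythrocytes infected with P. falciparum line (0.3% parasitemia, 2.5% hematocrit final) incubated with compounds 72 h at 37 °C, 5% CO2; SYBR Green lysis buffer added, fluorescence read next day. Normalized to 0.29 uM artemisinin and DMSO.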

[3] = qHTS for Inhibitors of Plasmodium falciparum (7G8) proliferation (AID 504316);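 note: series mostly up to about 6.7 µM; 0% = DMSO vehicle and -100% = 0.29 µM artemisinin full kill; nearly all actives have a fitted effect of over 65% in size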
Procedure, shortened: as §1

[4] = qHTS for Inhibitors of Plasmodium falciparum (HB3) proliferation (AID 504318);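 note: 0% = DMSO vehicle and -100% = artemisinin control; nearly all actives have a fitted effect of over 60% in size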
Procedure, shortened: as §1

[5] = qHTS for Inhibitors of Plasmodium falciparum (CP250) proliferation (AID 504320);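 note: plate controls were DMSO vehicle for no effect and 0.29 µM artemisinin control for full effect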
Procedure, shortened: as §1

[6] = biological target: Atrial natriuretic peptide receptor 1 (Homo sapiens) (UniProt P16066); experiment: Natriuretic polypeptide receptor (hNpr1) antagonism - Pilot CMLD screen (AID 1347052; calls by dose curve;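 note: HEK293 cells with hNpr1 stimulated by hNppA peptide at 0.1 nM; cGMP level read as GloSensor luciferase luminescence after agonist stimulation; series mostly up to about 9.2 µM; % is set by controls: 0 for no effect and ±100 for the full control effect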)
Atrial natriuretic peptide receptor 1 (Homo sapiens), sequence (P16066 whole entry, looked up): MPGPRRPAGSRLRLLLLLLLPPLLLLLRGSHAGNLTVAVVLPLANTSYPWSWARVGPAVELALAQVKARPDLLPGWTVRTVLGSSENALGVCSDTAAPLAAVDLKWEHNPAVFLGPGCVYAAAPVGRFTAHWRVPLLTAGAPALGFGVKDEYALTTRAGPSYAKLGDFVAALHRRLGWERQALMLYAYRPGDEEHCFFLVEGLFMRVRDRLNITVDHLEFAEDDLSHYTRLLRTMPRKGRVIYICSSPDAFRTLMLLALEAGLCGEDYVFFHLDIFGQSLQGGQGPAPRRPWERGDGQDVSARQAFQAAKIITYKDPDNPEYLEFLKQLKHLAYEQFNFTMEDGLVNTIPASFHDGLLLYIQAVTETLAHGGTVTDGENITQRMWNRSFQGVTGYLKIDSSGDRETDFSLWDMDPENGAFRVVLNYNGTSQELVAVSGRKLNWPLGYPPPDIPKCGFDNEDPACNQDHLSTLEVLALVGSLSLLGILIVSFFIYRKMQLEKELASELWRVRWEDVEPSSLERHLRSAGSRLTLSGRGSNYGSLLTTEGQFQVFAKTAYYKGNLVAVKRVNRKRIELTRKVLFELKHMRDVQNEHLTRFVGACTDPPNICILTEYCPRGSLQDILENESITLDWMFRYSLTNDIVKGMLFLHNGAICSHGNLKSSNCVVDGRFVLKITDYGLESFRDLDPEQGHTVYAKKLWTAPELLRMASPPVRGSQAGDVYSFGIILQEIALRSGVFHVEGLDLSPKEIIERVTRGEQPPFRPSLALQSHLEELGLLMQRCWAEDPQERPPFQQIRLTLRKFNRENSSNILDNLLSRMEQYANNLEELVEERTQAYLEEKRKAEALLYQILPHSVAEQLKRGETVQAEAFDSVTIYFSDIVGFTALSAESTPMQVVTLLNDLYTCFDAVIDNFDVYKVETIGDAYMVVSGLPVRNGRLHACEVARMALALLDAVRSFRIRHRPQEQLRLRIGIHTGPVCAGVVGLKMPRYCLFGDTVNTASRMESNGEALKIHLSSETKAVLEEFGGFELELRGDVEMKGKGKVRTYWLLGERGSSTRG

COc1cccc([C@@H]2Oc3ccc(OC)cc3[C@H](O)[C@@H]2O)c1
inactive: Potency [1] | Potency [2] | Potency [3] | Potency [4] | Potency [5] | Potency [6]

CC(C)[C@@H](OCc1ccccc1)[C@H](C)C=NOC[C@@H](O)[C@H]1O[C@@H]2OC(C)(C)O[C@H]2[C@@H]1O
inactive: Potency [1] | Potency [2] | Potency [3] | Potency [4] | Potency [5] | Potency [6]

COCC1=Cc2cc3c(cc2C(C(C(=O)OC)C(=O)OC)N1C(=O)OC)OCO3 (stereo unspecified)
inactive: Potency [1] | Potency [2] | Potency [3] | Potency [4] | Potency [5] | Potency [6]

C=CCN1C(=O)C2(CC(C)=C[C@@H](C)O2)c2c(Br)cccc21 (stereo partly specified)
inactive: Potency [1] | Potency [2] | Potency [3] | Potency [4] | Potency [5] | Potency [6]

COCC1=C(C(=O)OC)C(c2ccccc2)N(C(C)=O)C(=O)N1 (stereo unspecified)
inactive: Potency [1] | Potency [2] | Potency [3] | Potency [4] | Potency [5] | Potency [6]

COCC=CC1=CC2=CC(=O)C(C)(OC(=O)c3cnc4ccccc4n3)C(=O)C2=CN1CC1CC1 (stereo unspecified)
inactive: Potency [1] | Potency [2] | Potency [3] | Potency [4] | Potency [5] | Potency [6]

CCCCC1=CC2=C(c3ccco3)C(=O)C(C)(OC(=O)c3ccc(OC)cc3)C(=O)C2=CN1Cc1ccccc1 (stereo unspecified)
inactive: Potency [1] | Potency [2] | Potency [3] | Potency [4] | Potency [5] | Potency [6]

CC(=O)OC[C@H]1O[C@H](c2cc(C)cc(C)c2)C=C[C@H]1OC(C)=O
inactive: Potency [1] | Potency [2] | Potency [3] | Potency [4] | Potency [5] | Potency [6]

CCCCC1=CC2=CC(=O)C(C)(OC(=O)c3cnc4ccccc4n3)C(=O)C2=CO1 (stereo unspecified)
inactive: Potency [1] | Potency [2] | Potency [3] | Potency [4] | Potency [5] | Potency [6]

COC(=O)C[C@H]1c2ccccc2[C@@H]2C(=C[C@@H](C)[C@H]3C(=O)N(c4ccccc4)C(=O)[C@H]32)N1C(=O)OC
inactive: Potency [1] | Potency [2] | Potency [3] | Potency [4] | Potency [5] | Potency [6]

COC(=O)CC=C[C@@H](C)[C@@H](C=NOC[C@@H](C)[C@H](OCc1ccccc1)C(C)C)NS(=O)(=O)c1ccc(C)cc1
inactive: Potency [1] | Potency [2] | Potency [3] | Potency [4] | Potency [5] | Potency [6]

C#CC1(O)C(OC)=CC2C(=O)C1C(c1ccccc1)C2C (stereo unspecified)
inactive: Potency [1] | Potency [2] | Potency [3] | Potency [4] | Potency [5] | Potency [6]

CCN1C(=NCc2ccccc2)N[C@@H](CCc2ccccc2)[C@H](C(=O)OC)[C@H]1C
inactive: Potency [1] | Potency [2] | Potency [3] | Potency [4] | Potency [5] | Potency [6]

COC(=O)N[C@H](C(C(=O)OC)=C(C)NCc1ccccc1)c1ccco1
inactive: Potency [1] | Potency [2] | Potency [3] | Potency [4] | Potency [5] | Potency [6]

COC(=O)N[C@H](CC(C)=O)c1ccccc1
inactive: Potency [1] | Potency [2] | Potency [3] | Potency [4] | Potency [5] | Potency [6]

COCC(=O)N1CCc2nc(-c3ccccc3)c3c(c2C1)CO[C@@H](C)C3
inactive: Potency [1] | Potency [2] | Potency [3] | Potency [4] | Potency [5] | Potency [6]

COc1ccc2c(c1)C(=O)[C@@H](OC(=O)Nc1cc(OC)c(OC)c(OC)c1)[C@H](c1ccc(OC)c(Br)c1)O2
inactive: Potency [1] | Potency [2] | Potency [3] | Potency [4] | Potency [5] | Potency [6]

CC(C)=CCn1cnc2c1C(NOCc1ccccc1)=NCN2
inactive: Potency [1] | Potency [2] | Potency [3] | Potency [4] | Potency [5] | Potency [6]

C=CCOC(=O)C(C(C)=O)[C@@H](NC(=O)OC)c1ccco1 (stereo partly specified)
inactive: Potency [1] | Potency [2] | Potency [3] | Potency [4] | Potency [5] | Potency [6]

CCOC(=O)C1(C(=O)OCC)Cc2ccc(C(C)=O)cc2C1
inactive: Potency [1] | Potency [2] | Potency [3] | Potency [4] | Potency [5] | Potency [6]

CC12C=C(C=CCCc3ccco3)C(C)(C1)C(CCc1ccco1)CC2=O (stereo unspecified)
inactive: Potency [1] | Potency [2] | Potency [3] | Potency [4] | Potency [5] | Potency [6]

COc1ccc(NC(=O)N2CCc3nc(-c4ccccc4)c4c(c3C2)CO[C@@H](C)C4)cc1
inactive: Potency [1] | Potency [2] | Potency [3] | Potency [4] | Potency [5] | Potency [6]

COC(=O)C[C@H]1c2ccccc2C2=C(C[C@@H](C)[C@H]3C(=O)NC(=O)[C@@H]23)N1C(=O)OC
inactive: Potency [1] | Potency [2] | Potency [3] | Potency [4] | Potency [5] | Potency [6]

CC1(OC(=O)C2CCCC2)C(=O)C=C2C=C3CCCCN3C=C2C1=O (stereo unspecified)
inactive: activity, negative = inhibition [1] 1.6% [at 1.12 µM] | Potency [2] | Potency [3] | Potency [4] | Potency [5] | Potency [6]

CC1=C[C@@H](C)OC2(C1)C(=O)N(CC1CC1)c1cccc(Br)c12 (stereo partly specified)
inactive: Potency [1] | Potency [2] | Potency [3] | Potency [4] | Potency [5] | Potency [6]

C[C@@H]1NC(=O)[C@@H](C)COC(=O)[C@H](C)NC(=O)[C@@H](C)COC1=O
inactive: Potency [1] | Potency [2] | Potency [3] | Potency [4] | Potency [5] | Potency [6]
